HP1b binding inh = inhibitors of HP1-beta chromodomain binding to methylated histone tails; P83916; AlphaScreen HP1-beta / biotin-H3K9me3 peptide binding; Potency, µM (top dose mostly 114 µM), without a hit: top-dose activity change, negative = inhibition, actives largely listed as inhibitors; 0.56% of 390,000 active; further: nearly all actives have a fitted effect of over 70% in size
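HP1-beta protein (50 nM final) preincubated 30 min at room temperature with biotinylated H3(1-18)K9me3 peptide (50 nM) in PBS pH 7.4, 0.01% Tween-20, then compound added for 30 min. AlphaScreen streptavidin donor/nickel chelate acceptor beads (10 ug/mL final), 30 min dark, luminescence read.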
Sfp PPTase inh = inhibitors of Bacillus subtilis Sfp phosphopantetheinyl transferase; Q9F4F7; Biochemical Sfp PPTase activity, qHTS; Potency, µM, inactives show largest response in the series, negative = inhibition, usual class: inhibitors; 3.5% of 310,000 active; AID 1490;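 further: the enzyme is Sfp with the accession as filed and its product quenches rhodamine fluorescence; 0% = enzyme reaction without inhibitor and -100% = no enzyme wells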
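Buffer: 50 mM Hepes-Na pH 7.6, 10 mM MgCl2, 0.01% Nonidet P-40, 0.01% BSA. Enzyme 15 nM, pre-exposed to compound 15 min; substrates then added and fluorescence change tracked over 30 min.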
G9a block = G9a (human) methyltransferase inhibition; Potency, µM (highest dose often 102 µM), for inactives: top-dose activity, negative = inhibition, hits mostly inhibitors; 8.8% of 350,000 active; Q96KQ7; G9a H3K9 monomethylation, AlphaScreen, 2 h; further: on the % scale 0 is the no-effect control and ±100 the full control effect; nearly all actives have a fitted effect of over 75% in size
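Signal arises when biotinylated H3K9 peptide, once monomethylated, bridges streptavidin donor and antibody-captured acceptor beads. Enzyme at 20 nM was preincubated 15 min with test compounds; peptide 500 nM and SAM 20 uM then reacted for 2 h.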
JMJD2A Tudor = inhibitors of human JMJD2A Tudor domain | O75164 | AlphaScreen JMJD2A-Tudor / H3K4me3 peptide binding | Potency, µM (series often up to 114 µM), for the others: at the highest dose activity change, negative = inhibition, most hits filed as inhibitors | 4.4% of 390,000 active | AID 504339; further: on the % scale 0 is the no-effect control and ±100 the full control effect; nearly all actives have a fitted effect of over 50% in size
BAZ2B inh = inhibitors of human BAZ2B bromodomain; Q9UIF8; AlphaScreen BAZ2B-H3K14Ac peptide displacement; Potency, µM (series often up to 114 µM), without a hit: at the top dose activity change, negative = inhibition, hits mostly inhibitors; 4.4% of 360,000 active; further: on the % scale 0 is the no-effect control and ±100 the full control effect; nearly all actives have a fitted effect of over 60% in size
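Compounds, titrated to a top concentration of 110 uM, were incubated 30 min at room temperature with preformed BAZ2B/acetyl-K14 H3 peptide complex (50 nM each). Proximity signal was measured by AlphaScreen after 20 min with beads.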
TDP1 inh = TDP1 (human) enzyme inhibition; Q9NUW8; recombinant TDP1, AlphaScreen DNA substrate cleavage; Potency, µM (titrated, usually from 130 µM), without a hit: top-dose activity change, negative = inhibition, usual class: inhibitors; 0.28% of 350,000 active; AID 485290; further: on the % scale 0 is the no-effect control and ±100 the full control effect; nearly all actives have a fitted effect of over 40% in size
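E. coli-derived human Tdp1, 1 nM final. Cpd preinc 15 min RT; substrate 15 nM final, 5 min RT; AS bead mix 10 ug/ml final, 10 min RT. Signal loss = tyrosine-FITC cleavage. No-enzyme wells = max signal.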
* hit, by the source's call; ? = inconclusive; . = no result given; [ ] = remark or other dose. Most compounds without a hit are left out; they make up all but 12% or so of the library. The call rests on the fitted dose curve; in most records, active means well fitted curve in the direction sought with a large enough effect; inconclusive means small, poorly fitted or top-dose-only effect, or another doubt; inactive means no such curve, though single readings can be large; an effect the other way counts as inactive or inconclusive. Potency means the concentration at half of the fitted maximal effect.

SMILES	HP1b binding inh	Sfp PPTase inh	G9a block	JMJD2A Tudor	BAZ2B inh	TDP1 inh
CCc1ccc2nc(N(CCCN(C)C)C(=O)c3ccc(S(=O)(=O)N(C)C4CCCCC4)cc3)sc2c1	14%	45µM*	?	?	?	7%
Cc1cc(C)n2nc(SCc3nnc(-c4ccc(F)cc4)o3)nc2n1	.	-16%	32µM*	.	-18%	2%
COc1ccc2cc3cc(C(=O)N4CCN(c5ccccn5)CC4)oc3nc2c1	14%[57 µM]	21%	22%	-1%	0%	5%
CCOC(=O)C1=C(C)N(CC(C)C)C(=O)/C1=C\c1cccs1	?	-16%	.	?	11µM*	4%
CC(C)c1ccccc1NCC(=O)N1CCN(Cc2ccccc2)CC1	24%	9%	50µM*	-29%	-33%	.
O=C(O)CCC(=O)Nc1ccc(N2CCCCC2)c(C(=O)O)c1	32%	7%	?	-12%	10%	5%
CCOc1ccc(-n2c(SCc3nc(-c4ccc(C)cc4)no3)nnc2-c2ccncc2)cc1	14%	-14%	79µM*	-36%	-5%	8%
CC(C)(Cc1ccccc1)NC(=O)C(=O)c1cn(CC(=O)N2CCOCC2)c2ccccc12	21%	8%	?	-18%	-29%	6%
COc1ccccc1C(=O)NC(CCSC)C(=O)OC(C)C(=O)NC1CC1 (centres undefined)	18%	.	19%[2.33 µM]	-8%	12%	.
CCOc1ncccc1C(=O)N(CCC(C)C)c1c(N)n(Cc2ccccc2)c(=O)[nH]c1=O	19%	.	.	-10%	.	2%
Cc1ccc(NC(=O)c2ccc3nc(Cc4ccccc4)oc3c2)cc1F	22%[57 µM]	.	-3%[59 µM]	-4%	0%	4%
COc1cc2c(cc1OC)CN(CC(=O)Nc1ccc(F)cc1)C(C(=O)O)C2 (centres undefined)	33%	?	?	-30%	79µM*	.
O=C(Nc1ccsc1C(=O)O)c1ccc(Cl)cc1	39%	11%	-23%	6%	-12%	.
O=C1N=C(N2CCOCC2)S/C1=C/c1cccs1	-5%	15%	5%[12.7 µM]	-7%	2%[57.1 µM]	0%
COC(=O)CCC/C=C1/SCC(NC(=O)c2ccccc2)C1O (centres undefined)	14%	-11%	-49%[59 µM]	-22%	3%	1%
CN(C)c1ccc(-n2cccc2)cc1	22µM*	-3%	40µM*	20µM*	22µM*	4%
COC(=O)CCN(C(=O)c1ccc(Cl)c([N+](=O)[O-])c1)c1ccccn1	43%	12%	.	-3%	-11%	-3%
Cc1ccc(Cl)c2c1N[C@@H](c1ccc(C(=O)O)cc1)[C@H]1CC=C[C@@H]21	5%	.	?	?	?	.
CC(C)(C)c1ccc(C(CC(=O)O)NC(=O)Cc2ccc(Cl)cc2)cc1 (centres undefined)	22%	3%	-2%	-13%	-23%	.
O=C(COC(=O)c1cccc(OC(F)F)c1)Nc1ncccn1	-2%	.	.	?	.	45µM*
O=C(CCNC(=O)c1ccc([N+](=O)[O-])cc1)Nc1nccs1	45%	12%	50µM*	-1%	-17%	1%
CCS(=O)(=O)c1ccc(OC)c(N=Nc2ccc(O)c3ncccc23)c1	-2%	-19%	14µM*	40µM*	8.9µM*	12%
Cc1ccc2c(c1)C(c1ccccc1)N(C(=O)COc1ccc(Cl)cc1Cl)CC(=O)N2 (centres undefined)	15%	.	-9%[59 µM]	-21%	-17%	3%
COc1ccc(C(CC(=O)O)c2ccc3c(c2)OCO3)cc1 (centres undefined)	8%	13%	-12%[2.33 µM]	-8%	1%	.
Clc1ccc(-c2nnn3c2nc(NC2CCCCC2)c2ccccc23)cc1	89%	.	17%[59 µM]	33%	32%	-1%
Cc1[nH]c2ccccc2c1N=Nc1ccccc1F	?	9%	40µM*	45µM*	40µM*	-2%
Cc1cc2nn(-c3ccc(F)cc3)nc2cc1NC(=O)c1cc(Cl)ccc1Cl	18%	.	?	6%	-7%	1%
Cn1c(C(=O)N2CCN(c3cccc(C(F)(F)F)c3)CC2)cc2sccc21	-7%	16%	4%[12.7 µM]	?	?	9%
